Bioassay records from PubChem.
D3 ag: qHTS of D3 Dopamine Receptor Agonist: qHTS; AID 652048, 2013; D(3) dopamine receptor (Homo sapiens), P35462; D3R DiscoveRx beta-arrestin cells, luminescence, 90 min; max activation, %; hit rate 0.58% among 410,000; in the data active means max activation above about 30%; further: 0% is about no effect
Target sequence (P35462 whole entry, looked up): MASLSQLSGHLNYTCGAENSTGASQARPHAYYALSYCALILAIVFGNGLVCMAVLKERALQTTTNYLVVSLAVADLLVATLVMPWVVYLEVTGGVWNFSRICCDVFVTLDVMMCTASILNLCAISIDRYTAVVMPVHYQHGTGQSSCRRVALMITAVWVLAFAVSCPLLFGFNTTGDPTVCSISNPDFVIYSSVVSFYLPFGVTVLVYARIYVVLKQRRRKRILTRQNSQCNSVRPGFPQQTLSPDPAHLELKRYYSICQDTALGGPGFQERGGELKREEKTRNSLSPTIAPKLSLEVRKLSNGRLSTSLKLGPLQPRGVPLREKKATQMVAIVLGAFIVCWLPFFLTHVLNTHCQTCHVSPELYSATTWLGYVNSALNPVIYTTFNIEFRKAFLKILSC
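Agonist mode: compounds and dopamine controls were applied to plated cells for 90 min at 37 degrees C after an overnight attachment at 1500 cells/well. Luminescent read-out followed 30 - 60 minutes at room temperature with DiscoveRx detection reagent.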
D3 antag: qHTS of D3 Dopamine Receptor Antagonist: qHTS; hit rate 2.5% among 360,000; AID 652054, 2013; max response, negative = inhibition, %; D(3) dopamine receptor (Homo sapiens), P35462; D3R cells, DiscoveRx beta-arrestin luminescence, antagonist mode; stronger effect = lower value; in the data active means max response below about -50%; further: on the % scale 0 is the no-effect control and ±100 the full control effect
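Cells plated overnight at 1500 cells/well, then exposed to library compounds with dopamine controls for 90 minutes at 37 degrees C. DiscoveRx reagent added for 30–60 minutes at room temperature; luminescence read, quantitative HTS format.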
D1 antagonist: Antagonist of Human D 1 Dopamine Receptor: qHTS. D(1A) dopamine receptor (Homo sapiens), P21728. HEK293 TREx D1 cells, calcium flux, dopamine EC80; stronger effect = lower value. activity change, negative = inhibition, % at 10 µM. hit rate 3.2% among 360,000. AID 504652, 2011; in the data active means activity change below about -30%; further: on the % scale 0 is the no-effect control and ±100 the full control effect
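HEK293 T-REx cells expressing inducible, force-coupled D1 receptor; no-wash Ca dye, 30–90 min RT. Cmpd → 180 s read at 1 Hz → EC80 DA → 180 s read.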
D1 PAM: Potentiators of Human D1 Dopamine Receptor: qHTS; D(1A) dopamine receptor (Homo sapiens), P21728; HEK293 TREx D1 cells, calcium flux, dopamine EC20 potentiation; potentiation, % at 10 µM; hit rate 0.036% among 360,000; AID 504651, 2011; in the data active means potentiation above about 30%; further: 0% is about no effect
D1 ag: Allosteric Agonists of the Human D1 Dopamine Receptor: qHTS; hit rate 1% among 360,000; activation, % at 2 µM; AID 504660, 2011; HEK293 T-REx D1 cells, calcium flux, agonist mode; in the data active means activation above about 30%; further: 0% is about no effect
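Tetracycline-induced HEK293 TREx D1 cells, force-coupled to calcium signalling, were dye-loaded with a no-wash calcium kit. Compound was pin-added after a 10 s baseline. Fluorescence was read kinetically at 1 cycle/s for 180 s, with calcium rises flagged as agonism.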
The depositor's hits bear a star; ! = not confirmed by another sample. This is a sample that favours compounds with a hit; in the whole collection about 6% have one here.

For CCOC(=O)COc1ccc2ccccc2c1/C=C/[N+](=O)[O-] the results were D3 ag -7, D3 antag -52*, D1 antagonist 13, D1 PAM -6 and D1 ag 0.
COc1ccc(CNC(=O)COc2ccc(C(=O)c3ccc(F)cc3)cc2)cc1 was read as D3 ag 10, D3 antag -6, D1 antagonist -30*, D1 PAM -1 and D1 ag 10.
`CCc1ccccc1Oc1nc(NCc2ccccc2)nc2ccsc12` gave D3 ag -5 and D3 antag -52*.
`COc1cc(C(=O)NCC(c2cccnc2)N2CCN(c3ccc(F)cc3)CC2)cc(OC)c1OC` (configuration not stated) gave D3 ag -14, D3 antag -3, D1 antagonist -5, D1 PAM 0 and D1 ag 2.
For COc1ccccc1/C=C/CN1CCCC(CO)(Cc2cccc(Cl)c2)C1 (configuration not stated) the results were D3 ag -14, D3 antag -59*, D1 antagonist 5, D1 PAM 2 and D1 ag 4.
For Cc1cc(C)cc(NC(=O)Cn2c(C(F)(F)F)nc3ccccc32)c1 the results were D3 ag 4, D1 antagonist -24, D1 PAM -3 and D1 ag 13.
CC1=C(/C=C/C(C)=C/C=C/C(C)=C\C(=O)O)C(C)(C)CCC1 was read as D3 ag 0 and D3 antag 11.
O=C(COC(=O)CCCOc1ccc(Cl)cc1Cl)NCc1ccccc1 was read as D3 ag -19, D3 antag -14, D1 antagonist -37*, D1 PAM -4 and D1 ag 7.
For Nc1c(C(=O)Nc2ccccc2Br)sc2nc(-c3cccs3)ccc12 the results were D3 ag 9, D1 antagonist -9, D1 PAM -1 and D1 ag 8.
Screening Nc1nc(Nc2cccc(F)c2)nc(N2CCOCC2)c1[N+](=O)[O-] returned D3 ag -10, D3 antag -16, D1 antagonist 1, D1 PAM -1 and D1 ag 1.
Screening O=C(O[C@@H]1OC2COC(=O)c3cc(O)c(O)c(O)c3-c3c(cc(O)c(O)c3O)C(=O)O[C@@H]([C@H]1O)[C@@H]2O)c1cc(O)c(O)c(O)c1 returned D3 ag 32*, D3 antag 17, D1 antagonist -3, D1 PAM -4 and D1 ag -3.
For CCN(CC)CCOC(=O)c1cccc(Br)c1 the results were D3 ag -15, D3 antag -58*, D1 antagonist -8, D1 PAM -3 and D1 ag 2.
CN(C)c1ccc2nc3ccc(=[N+](C)C)cc-3sc2c1 was read as D3 ag -21, D3 antag -60*, D1 antagonist -8, D1 PAM -7 and D1 ag -1.
For COc1ccccc1CNS(=O)(=O)c1ccc2c(c1)oc(=O)n2C the results were D3 ag 8, D3 antag 20, D1 antagonist 10 and D1 ag 16.
For Cc1ccc(C(=O)N2CCN(c3ccc(N4CCOCC4)nn3)CC2)cc1 the results were D3 ag -4, D3 antag -12, D1 antagonist -32*, D1 PAM -11 and D1 ag 1.
`Cc1ccc(NC(=O)c2cc(S(=O)(=O)N3CCOCC3)cs2)cc1` gave D3 ag -4, D3 antag -7, D1 antagonist -7, D1 PAM -3 and D1 ag 0.
Cc1c(C#N)c(O)n(CCO)c(=O)c1N=Nc1ccc2c(c1)COC2=O was read as D3 ag -46, D3 antag -59*, D1 antagonist 18, D1 PAM -5 and D1 ag 2.
`CCCN(CCC)CCNS(=O)(=O)c1ccc2c(c1)oc(=O)n2C` gave D3 ag -1, D3 antag -22, D1 antagonist -9, D1 PAM -6 and D1 ag 3.
`N#CN1CCC(NC(=O)c2cccc(C(F)(F)F)c2)CC1` gave D1 antagonist 5, D1 PAM -3 and D1 ag 0.
Screening CN1CCc2nc(SCc3ccc(Cl)cc3)c(C#N)c(-c3cccs3)c2C1 returned D3 ag -38 and D3 antag -60*.
CC(=O)Oc1oc(-c2ccccc2)nc1C=Nc1ccc(N(C)C)cc1 was read as D3 ag 1, D3 antag -14, D1 antagonist -14, D1 PAM -3 and D1 ag 3.
`CCCCNc1c(-c2ccc(SC3CCCCC3)cc2)nc2ccccn12` gave D3 ag 72*!, D3 antag 83, D1 antagonist 8, D1 PAM 1 and D1 ag 0.
Screening CN1[C@@H]2CC[C@H]1CC(OC(=O)[C@H](CO)c1ccccc1)C2 (some centres not stated) returned D3 ag -31, D3 antag -20, D1 antagonist -61*, D1 PAM -3 and D1 ag 2.
`COc1ccc(C(CCNC(C)c2ccccc2)C(C)C)cc1` (configuration not stated) gave D3 ag -9, D3 antag -7, D1 antagonist 4, D1 PAM 0 and D1 ag 14.
O=C(COn1nnc2ccc(Cl)cc21)NC1CCS(=O)(=O)C1 (configuration not stated) was read as D3 ag -9, D3 antag -12, D1 antagonist -9, D1 PAM -1 and D1 ag 2.
Screening COc1ccc(NC(=O)CC2C(=O)N(C)C(=S)N2CCc2ccccc2)cc1 (configuration not stated) returned D3 ag 2, D3 antag -11, D1 antagonist -41*, D1 PAM -8 and D1 ag 5.
`CO[C@H]1C[C@H](O[C@H]2[C@H](C)O[C@@H](O[C@@H]3/C(C)=C/C[C@@H]4C[C@@H](C[C@]5(C=C[C@H](C)[C@@H](C6CCCCC6)O5)O4)OC(=O)[C@@H]4C=C(C)[C@@H](O)[C@H]5OC/C(=C\C=C\[C@@H]3C)[C@]54O)C[C@@H]2OC)O[C@@H](C)[C@@H]1O` gave D3 ag 2.
COC(=O)C1=C(O)C(C(=O)OC)C(c2ccc(C)cc2)C(C#N)(C#N)C1c1ccc(C)cc1 (configuration not stated) was read as D3 ag 2, D3 antag 2, D1 antagonist -6, D1 PAM -7 and D1 ag 1.
